Measurements: ChEMBL document CHEMBL3988442, “University of Dundee, Small-Polar-MMV Screening Library” (2021)
For some assays here: Results with a measured potency or affinity are listed apart.

How the values were obtained:
Design in all cases: scale not given: direction of the effect not stated beside the values
[1] = target: Protein translocase subunit SecA (Escherichia coli (strain K12)) (UniProt P10408); assay: Assay to Identify E. coli SecA ATPase Inhibitors; type: functional; settings: 30 µM
Chain of Protein translocase subunit SecA (Escherichia coli (strain K12)) (P10408 whole entry): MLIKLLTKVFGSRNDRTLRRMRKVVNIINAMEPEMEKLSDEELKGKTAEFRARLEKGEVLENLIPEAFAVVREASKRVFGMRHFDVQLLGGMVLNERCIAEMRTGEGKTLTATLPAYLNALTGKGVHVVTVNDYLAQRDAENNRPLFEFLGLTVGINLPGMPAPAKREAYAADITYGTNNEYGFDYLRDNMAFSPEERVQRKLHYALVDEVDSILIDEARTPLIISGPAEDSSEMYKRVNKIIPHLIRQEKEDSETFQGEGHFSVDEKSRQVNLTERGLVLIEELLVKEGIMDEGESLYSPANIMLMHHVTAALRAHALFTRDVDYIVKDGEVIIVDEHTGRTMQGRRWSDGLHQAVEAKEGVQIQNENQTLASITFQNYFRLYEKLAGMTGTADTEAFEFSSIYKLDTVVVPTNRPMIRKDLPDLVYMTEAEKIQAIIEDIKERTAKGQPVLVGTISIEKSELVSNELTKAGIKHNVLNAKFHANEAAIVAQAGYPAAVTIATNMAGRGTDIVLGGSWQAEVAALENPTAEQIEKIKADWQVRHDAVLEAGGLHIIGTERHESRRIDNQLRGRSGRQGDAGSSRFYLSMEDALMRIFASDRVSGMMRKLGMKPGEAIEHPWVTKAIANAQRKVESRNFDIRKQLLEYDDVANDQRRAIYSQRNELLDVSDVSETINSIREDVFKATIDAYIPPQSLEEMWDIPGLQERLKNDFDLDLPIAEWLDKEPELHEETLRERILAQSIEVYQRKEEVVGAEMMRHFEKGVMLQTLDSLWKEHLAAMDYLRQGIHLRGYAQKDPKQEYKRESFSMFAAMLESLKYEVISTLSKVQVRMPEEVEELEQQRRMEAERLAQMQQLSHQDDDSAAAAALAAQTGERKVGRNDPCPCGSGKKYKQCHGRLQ

[2] = target: T1, Ubiquitin-activating enzyme e1, putative (Leishmania donovani (strain BPK282A1)) (UniProt E9BSI1); assay: Leishmania donovani Ubiquitin Activating Enzyme (LdE1); type: functional; settings: 30 µM
T1 sequence (whole entry): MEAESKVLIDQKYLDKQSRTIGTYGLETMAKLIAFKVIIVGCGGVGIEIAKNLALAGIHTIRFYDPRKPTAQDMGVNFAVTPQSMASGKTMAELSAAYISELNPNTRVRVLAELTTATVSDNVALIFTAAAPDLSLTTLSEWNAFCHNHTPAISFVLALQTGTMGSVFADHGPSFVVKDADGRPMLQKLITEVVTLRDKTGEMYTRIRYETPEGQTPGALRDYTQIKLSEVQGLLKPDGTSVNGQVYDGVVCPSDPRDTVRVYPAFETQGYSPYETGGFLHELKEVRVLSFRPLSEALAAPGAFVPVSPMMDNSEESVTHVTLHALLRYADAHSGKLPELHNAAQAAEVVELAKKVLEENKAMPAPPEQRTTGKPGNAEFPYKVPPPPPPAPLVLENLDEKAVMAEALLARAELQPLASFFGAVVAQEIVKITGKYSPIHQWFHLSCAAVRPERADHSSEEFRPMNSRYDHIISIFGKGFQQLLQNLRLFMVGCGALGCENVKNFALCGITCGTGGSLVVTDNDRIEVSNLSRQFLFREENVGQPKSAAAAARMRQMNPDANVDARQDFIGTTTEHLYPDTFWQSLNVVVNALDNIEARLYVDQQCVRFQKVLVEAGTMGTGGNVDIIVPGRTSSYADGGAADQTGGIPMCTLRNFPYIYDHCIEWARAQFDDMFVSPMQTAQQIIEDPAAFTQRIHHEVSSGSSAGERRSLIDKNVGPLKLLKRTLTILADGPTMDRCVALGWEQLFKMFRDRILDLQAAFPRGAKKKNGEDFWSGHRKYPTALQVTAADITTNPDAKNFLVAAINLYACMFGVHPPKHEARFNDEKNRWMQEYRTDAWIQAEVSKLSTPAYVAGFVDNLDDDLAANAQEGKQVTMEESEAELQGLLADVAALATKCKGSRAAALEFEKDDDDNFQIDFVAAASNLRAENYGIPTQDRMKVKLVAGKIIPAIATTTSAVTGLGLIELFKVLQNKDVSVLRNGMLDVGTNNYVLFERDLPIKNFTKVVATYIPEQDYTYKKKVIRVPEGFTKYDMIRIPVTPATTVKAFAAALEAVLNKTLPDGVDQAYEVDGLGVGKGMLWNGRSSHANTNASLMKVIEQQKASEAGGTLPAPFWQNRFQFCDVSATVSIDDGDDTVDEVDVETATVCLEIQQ

[3] = target: AMP-activated protein kinase, AMPK (Homo sapiens) (UniProt P54646+O43741+P54619+Q9UGJ0+Q9Y478+Q13131+Q9UGI9); assay: AMP-dependent Kinase enzyme assay. An in vitro enzyme assay that detects ADP turnover that is directly proportional to AMPK activity. This uses naive AMPK that is activated during the assay with MK-8722; type: functional; settings: 30 µM
[4] = target: Sialic acid-binding Ig-like lectin 9 (Homo sapiens) (UniProt Q9Y336); assay: Hs-Siglec9 ALPHAscreen SOP 20170721; settings: 10 µM
Chain of Sialic acid-binding Ig-like lectin 9 (Homo sapiens) (Q9Y336 whole entry): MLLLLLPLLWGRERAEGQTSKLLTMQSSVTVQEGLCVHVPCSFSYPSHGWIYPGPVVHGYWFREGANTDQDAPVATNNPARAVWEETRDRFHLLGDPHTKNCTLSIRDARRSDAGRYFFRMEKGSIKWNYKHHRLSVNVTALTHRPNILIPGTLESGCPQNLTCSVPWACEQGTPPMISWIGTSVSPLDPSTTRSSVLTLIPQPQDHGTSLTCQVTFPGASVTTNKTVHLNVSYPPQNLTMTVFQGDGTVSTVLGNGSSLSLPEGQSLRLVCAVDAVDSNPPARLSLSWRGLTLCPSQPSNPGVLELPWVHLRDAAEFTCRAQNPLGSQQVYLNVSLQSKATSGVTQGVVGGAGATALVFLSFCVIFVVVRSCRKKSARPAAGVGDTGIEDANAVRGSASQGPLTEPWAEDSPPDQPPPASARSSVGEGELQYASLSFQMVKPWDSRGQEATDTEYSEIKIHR

Trypanosoma cruzi = assay: Trypanosoma cruzi phosphomannomutase and mannose-1-phosphate guanylyltransferase assay; type: functional; settings: 10 µM
[5] = target: T2, Arginase-2, mitochondrial (Homo sapiens) (UniProt P78540); assay: in vitro enzyme assay to detect the production of urea directly proportional to the activity of Arginase II; type: functional; settings: 33.3 µM; further: in the data most compounds retested in dose-response had high values
T2 sequence (whole entry): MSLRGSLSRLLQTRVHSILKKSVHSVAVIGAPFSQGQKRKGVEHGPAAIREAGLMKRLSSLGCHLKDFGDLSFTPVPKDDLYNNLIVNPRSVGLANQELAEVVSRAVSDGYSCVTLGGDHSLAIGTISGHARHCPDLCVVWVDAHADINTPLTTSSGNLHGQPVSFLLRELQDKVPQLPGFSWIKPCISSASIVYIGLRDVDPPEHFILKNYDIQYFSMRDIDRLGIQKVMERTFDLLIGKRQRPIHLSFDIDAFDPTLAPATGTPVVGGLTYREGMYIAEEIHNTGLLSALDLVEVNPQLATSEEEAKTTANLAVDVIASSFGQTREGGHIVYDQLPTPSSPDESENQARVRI

[6] = target: T3, Proteasome subunit beta (Trypanosoma cruzi) (UniProt O96673); assay: Trypanosoma cruzi proteasome chymotrypsin-like activity (TcProtChymo) assay.; further: in the data most compounds retested in dose-response had high values; type: functional; settings: 9.37 µM
T3 sequence (whole entry): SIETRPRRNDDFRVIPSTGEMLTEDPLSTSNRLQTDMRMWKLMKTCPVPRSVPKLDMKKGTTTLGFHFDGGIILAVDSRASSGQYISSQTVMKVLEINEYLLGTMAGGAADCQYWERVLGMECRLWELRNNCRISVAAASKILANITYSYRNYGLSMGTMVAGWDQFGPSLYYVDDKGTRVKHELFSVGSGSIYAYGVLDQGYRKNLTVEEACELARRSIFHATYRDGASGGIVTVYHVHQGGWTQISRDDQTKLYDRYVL

Homo sapiens = organism: Homo sapiens; assay: To identify inhibition of the IFN signalling (Jak-Stat) pathway via expression of an eGFP reporter gene under the control of an IFN-stimulated response element (ISRE) containing MxA promoter.; type: functional; settings: 30 µM
[7] = target: T4, Tyrosyl-tRNA synthetase, putative (Trypanosoma cruzi (strain CL Brener)) (UniProt Q4DSP6); assay: Trypanosoma cruzi tyrosyl tRNA synthetase (TcYRS) _High Tyrosine SOP; type: functional; settings: 30 µM; further: in the data most compounds retested in dose-response had high values
T4 sequence (whole entry): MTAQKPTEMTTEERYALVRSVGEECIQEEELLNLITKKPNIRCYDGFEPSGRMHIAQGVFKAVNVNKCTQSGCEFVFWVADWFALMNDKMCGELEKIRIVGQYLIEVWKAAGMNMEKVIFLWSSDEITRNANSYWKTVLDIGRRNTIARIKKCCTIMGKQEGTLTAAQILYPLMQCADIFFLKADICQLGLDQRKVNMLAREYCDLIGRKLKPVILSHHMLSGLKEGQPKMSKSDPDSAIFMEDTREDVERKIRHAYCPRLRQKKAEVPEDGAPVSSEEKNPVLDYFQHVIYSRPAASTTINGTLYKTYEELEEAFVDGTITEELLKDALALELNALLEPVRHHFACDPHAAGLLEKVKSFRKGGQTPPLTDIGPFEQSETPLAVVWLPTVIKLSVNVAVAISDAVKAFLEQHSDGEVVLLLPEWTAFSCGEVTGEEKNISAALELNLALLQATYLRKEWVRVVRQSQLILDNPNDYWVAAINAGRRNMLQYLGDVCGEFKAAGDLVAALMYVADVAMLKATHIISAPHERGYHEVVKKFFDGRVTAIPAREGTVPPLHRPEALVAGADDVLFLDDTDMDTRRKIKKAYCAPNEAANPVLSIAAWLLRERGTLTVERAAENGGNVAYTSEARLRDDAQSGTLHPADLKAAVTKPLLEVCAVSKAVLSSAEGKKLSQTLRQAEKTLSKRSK

[8] = target: T4, Tyrosyl-tRNA synthetase, putative (Trypanosoma cruzi (strain CL Brener)); assay: Trypanosoma cruzi tyrosyl tRNA synthetase (TcYRS) SOP; type: functional; settings: 30 µM
[9] = target: Chromo domain-containing protein 1 (Saccharomyces cerevisiae (strain ATCC 204508 / S288c) (Baker's yeast)) (UniProt P32657); assay: ScCHD-1 Enzyme Inhibition Assay; type: functional; settings: 30 µM; further: in the data most compounds retested in dose-response had high values
Chain of Chromo domain-containing protein 1 (Saccharomyces cerevisiae (strain ATCC 204508 / S288c) (Baker's yeast)) (P32657 whole entry, the tested form may be a part): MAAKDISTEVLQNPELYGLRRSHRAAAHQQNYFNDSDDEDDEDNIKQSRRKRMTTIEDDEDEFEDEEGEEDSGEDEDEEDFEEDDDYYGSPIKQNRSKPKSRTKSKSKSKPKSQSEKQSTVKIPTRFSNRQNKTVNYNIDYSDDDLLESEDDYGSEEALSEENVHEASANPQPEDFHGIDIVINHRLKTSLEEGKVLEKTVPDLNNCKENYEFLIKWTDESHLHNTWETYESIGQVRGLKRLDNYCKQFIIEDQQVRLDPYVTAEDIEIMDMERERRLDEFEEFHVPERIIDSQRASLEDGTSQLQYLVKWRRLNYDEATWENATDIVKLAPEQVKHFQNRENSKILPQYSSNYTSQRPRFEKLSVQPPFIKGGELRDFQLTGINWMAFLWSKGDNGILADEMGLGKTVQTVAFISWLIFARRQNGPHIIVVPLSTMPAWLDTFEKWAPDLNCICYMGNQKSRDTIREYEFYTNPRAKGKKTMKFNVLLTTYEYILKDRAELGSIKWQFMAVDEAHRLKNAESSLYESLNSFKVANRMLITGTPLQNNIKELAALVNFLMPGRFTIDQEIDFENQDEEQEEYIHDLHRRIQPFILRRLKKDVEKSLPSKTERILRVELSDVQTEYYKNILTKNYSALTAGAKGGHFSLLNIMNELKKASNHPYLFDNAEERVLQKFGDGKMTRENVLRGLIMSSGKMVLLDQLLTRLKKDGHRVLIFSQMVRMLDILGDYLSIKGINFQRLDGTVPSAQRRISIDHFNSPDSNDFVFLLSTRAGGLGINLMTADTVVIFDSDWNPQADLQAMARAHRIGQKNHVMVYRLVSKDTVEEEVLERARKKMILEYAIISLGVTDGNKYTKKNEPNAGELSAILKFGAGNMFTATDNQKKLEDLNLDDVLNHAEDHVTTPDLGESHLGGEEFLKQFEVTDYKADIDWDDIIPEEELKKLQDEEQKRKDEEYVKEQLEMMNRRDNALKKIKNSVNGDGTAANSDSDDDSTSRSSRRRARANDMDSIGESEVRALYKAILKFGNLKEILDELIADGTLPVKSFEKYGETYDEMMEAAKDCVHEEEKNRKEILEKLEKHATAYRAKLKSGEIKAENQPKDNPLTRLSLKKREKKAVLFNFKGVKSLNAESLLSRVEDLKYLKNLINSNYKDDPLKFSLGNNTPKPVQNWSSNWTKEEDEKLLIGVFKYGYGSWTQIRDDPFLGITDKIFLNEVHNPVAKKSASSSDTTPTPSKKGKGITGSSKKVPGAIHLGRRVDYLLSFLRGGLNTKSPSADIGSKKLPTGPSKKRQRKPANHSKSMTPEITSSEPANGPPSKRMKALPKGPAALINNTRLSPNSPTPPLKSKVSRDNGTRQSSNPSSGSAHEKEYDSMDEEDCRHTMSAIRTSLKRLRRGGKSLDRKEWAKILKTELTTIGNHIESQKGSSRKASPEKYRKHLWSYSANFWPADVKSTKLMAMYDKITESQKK

Structure (SMILES) | Percent Effect [1] [%] | Percent Effect [2] [%] | Percent Effect [3] [%] | Percent Effect [4] [%] | Percent Effect (Trypanosoma cruzi) [%] | Percent Effect [5] [%] | Percent Effect [6] [%] | Percent Effect (Homo sapiens) [%] | Percent Effect [7] [%] | Percent Effect [8] [%] | Percent Effect [9] [%]
O=C1CC2(CCCCC2)CC(=O)N1CC(O)COCc1ccc(Cl)cc1 (stereo unspecified) | -4.15 | -10.8 | -0.127 | -2.3 | -1.66 | -0.744 | -2.66 | 2.65 | -2.15 | -6.17 | 6.87
CN(C)Cc1ccnc(C2CCCN2Cc2ccncc2)n1 (stereo unspecified) | -4.54 | 9.46 | -5.08 | 2.14 | 6.72 | -4.41 | 4.21 | 7.82 | 3.23 | 11.7 | -20.6
COc1ccc(-n2cnnc2SCC(C)(C)O)cn1 | -0.589 | 2.67 | -3.7 | 25.4 | 3.02 | 16.7 | -5.75 | 15.9 | 3.83 | 3.7 | -1.24
CCOC(=O)[C@]12CCCN(Cc3ccco3)C[C@H]1CN(CCN(C)C)C2 | -2.71 | 7.79 | 3.96 | 8.64 | -0.888 | -0.645 | 14.4 | 2.34 | 1.06 | 8.97 | -6.8
NC(=O)C1(Cc2ccccc2-c2ccccc2)CCCN(CC2CC2)C1 (stereo unspecified) | -0.127 | 0 | 8.02 | 1.63 | 3.15 | 0.233 | 5.2 | -4.55 | 2.13 | 3.85 | -2.97
CCCn1nc(C2CCNCC2)n(Cc2ccccc2)c1=O | -2.26 | 13.5 | -3.97 | 17 | 7.34 | -5.71 | 10.2 | 0.924 | 5.82 | 14.6 | -1.76
Cc1nn(C)c2cnn(C(C)C(=O)NCc3cccnc3)c12 (stereo unspecified) | -0.721 | 20 | -1.87 | 5 | 1.18 | -1.58 | 12.8 | 17.9 | 5.29 | 17.9 | -9.71
CCCNC(=O)CCC(=O)Nc1ccc(-n2cncn2)c(F)c1 | -7 | 2.63 | -2.96 | 4.31 | -6.2 | -2.68 | -0.501 | 29.1 | -0.49 | 0 | -1.12
O=C(COc1cccc(Br)c1)N1CCOCC1c1ncon1 (stereo unspecified) | -1.32 | -2.7 | -2.58 | -3.06 | 6.13 | 1.6 | 1.44 | -26.1 | 1.48 | -1.24 | -4.52
O=C(Cn1ccc2sccc2c1=O)NCc1ccc2c(c1)OCO2 | -3.35 | 5.2 | 2.53 | 0.145 | -5.62 | 4.52 | 4.53 | 1.29 | 5.29 | 11.5 | -2.27
Cc1nc(C)n(C2CCCN(C(=O)c3csc(C(C)C)n3)C2)n1 (stereo unspecified) | -5.33 | 29.7 | -10.5 | 12.2 | 8.4 | -10.4 | 8.83 | 14.5 | 8.37 | 28.4 | -17.4
CCc1nc(CN2CCCN(C(=O)C(C)COC)CC2)cs1 (stereo unspecified) | -1.87 | 26 | -9.16 | 1.76 | 3 | 3.92 | 17.2 | 10.8 | 9.71 | 21.9 | -10.9
CCn1c(CN2CCC(O)(C(=O)OC)CC2)nc2c(F)cccc21 | -3.73 | -44.7 | -3.77 | 0.565 | 8.27 | -3.06 | 7.85 | 11.3 | 5.39 | 9.76 | -12.4
Fc1cccc(-n2ccc(CN3CCCCC3Cn3cncn3)n2)c1 (stereo unspecified) | -3.79 | -7.59 | 0.842 | 2.62 | -2.74 | -1.14 | -2.21 | 17 | -2.46 | -8.86 | 2.75
CCOCCCNc1nc(O)cc(C2CC(=O)N(C)C2)n1 (stereo unspecified) | -3.32 | 6.76 | -1.4 | 1.36 | 3.95 | -4.41 | 9.83 | -10.5 | 1.07 | 9.09 | -25.9
CCn1ccnc1CN1CCN(CC(=O)NC(=O)NC2CC2)CC1 | -0.559 | 13.2 | 1.1 | 4.6 | 3.95 | 0 | 16.5 | -2.49 | 8.33 | 19.5 | -6.48
